Source: PubChem BioAssay (NCI)
The panel holds about 83,000 compounds, 20% with a hit somewhere; the sample as a whole holds those more often.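 Single-dose data. Exposure time 48 hours. Values below 10 considered active.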 Values without a mark were called inactive. Active and inactive are the calls of the source.

How the values were obtained:
Experiment in all cases: NCI-60 one-dose screen, 48 h (100 = growth as untreated, 0 = no growth, -100 = all killed)
Details in all cases: 10 µM
[1] = tested on: NCI-H23 lung
[2] = tested on: NCI-H226 lung
[3] = tested on: NCI-H322M lung
[4] = tested on: HOP-62 NSCLC
[5] = tested on: NCI-H460 lung
[6] = tested on: HOP-92 NSCLC
[7] = tested on: NCI-H522 lung
[8] = tested on: A549/ATCC NSCLC
[9] = tested on: 786-0 renal
[10] = tested on: COLO 205 colon
[11] = tested on: DU-145 prostate
[12] = tested on: K-562 leukemia
[13] = tested on: MALME-3M melanoma
[14] = tested on: MDA-MB-231 breast
[15] = tested on: RXF 393 renal
[16] = tested on: SF-268 CNS
[17] = tested on: SF-295 CNS
[18] = tested on: SF-539 CNS
[19] = tested on: UACC-257 melanoma
[20] = tested on: M14 melanoma

Compound | growth [1] | growth [2] | growth [3] | growth [4] | growth [5] | growth [6] | growth [7] | growth [8] | growth [9] | growth [10] | growth [11] | growth [12] | growth [13] | growth [14] | growth [15] | growth [16] | growth [17] | growth [18] | growth [19] | growth [20]
C/C(=C\CSc1ccccc1C(=O)O)CCCC(C)CCCC(C)CCCC(C)C (stereo not given) | 35.5% | 77.5% | 65.8% | 57.6% | 39.6% | 71.4% | 23.3% | 41.3% | 67.3% | 87.8% | 67.1% | 36.2% | 86.4% | 75.9% | 87.8% | 51.5% | 40.6% | 61.1% | 80.7% | 60%
COc1ccc(NC(=O)Nc2ccc(OCC(=O)N=Nc3c(O)[nH]c4ccc([N+](=O)[O-])cc34)cc2)cc1 | 59.5% | 62.7% | 91.2% | 40.7% | 74% | 53.5% | 0.434% (active) | 99% | 73.1% | 112% | 91% | 95.7% | 94.5% | 56% | 107% | 63.7% | 100% | 73.3% | 107% | 118%
O=C(c1ccc(Cl)cc1)C1[C@H](c2ccc(Br)cc2)[C@@H](c2ccccc2)NC12C(=O)Nc1ccc(Cl)cc12 (stereo not given in full) | -83.6% (active) | -85.6% (active) | -28.6% (active) | -73.4% (active) | -63% (active) | -69.2% (active) | -79.5% (active) | -44% (active) | -68% (active) | -87.7% (active) | -27.9% (active) | -31.2% (active) | -97.7% (active) | -95.3% (active) | -88.8% (active) | -7.66% (active) | -84% (active) | -58.5% (active) | -49.4% (active) | 6.42% (active)
CC(=O)Nc1ccc(-n2cnc3cc(-c4ccc(O)cc4)ccc32)cc1F | 49.2% | 9.75% (active) | 52% | 44.4% | 10.5% | 55.1% | -42.7% (active) | 33.8% | 32.4% | -11.4% (active) | 34% | 6.14% (active) | 65.6% | 34.7% | -0.397% (active) | 40.6% | 2.75% (active) | -5.18% (active) | 59.8% | 35.5%
O=C(Nc1ccc(I)cc1F)c1cc(-c2ccc(F)cc2F)ccc1O | -22% (active) | -7.15% (active) | 6.19% (active) | -10.6% (active) | 2% (active) | -26.3% (active) | -9.59% (active) | 9.86% (active) | 16.7% | -35.6% (active) | 21.5% | 7.69% (active) | -21.4% (active) | -1.69% (active) | -9.21% (active) | 8.16% (active) | -37.7% (active) | 0.0441% (active) | -7.17% (active) | 28.8%
O=C(c1ccc(O)cc1)C1[C@H](c2ccccc2Br)[C@@H](c2ccccc2)NC12C(=O)Nc1ccc(Br)cc12 (stereo not given in full) | 46.4% | 36.5% | 55.6% | 53.2% | 31.1% | 53.3% | 0.143% (active) | 34.4% | 47.8% | 29.7% | 70.2% | 29.9% | 78.7% | 46.3% | 55.3% | 40% | 26.6% | 49.1% | 65.4% | 54.6%
CO[C@@H]1CSS[C@H]1Cn1nc(-c2ccc(Oc3ccccc3)cc2)c2c(N)ncnc21 | 63.5% | 24.7% | 76.4% | 111% | 77.4% | 57.9% | 17.3% | 45.7% | 55.3% | 61.8% | 73.5% | 8.2% (active) | 63.4% | 72.6% | 35.5% | 70% | 43.1% | 50% | 40.8% | -64.2% (active)
CONC[C@]1(C)C=C2C(=O)[C@](C)(O)C3(CC3)C(C)=C2[C@H]1O | -82.6% (active) | -26.7% (active) | -9.89% (active) | -21.7% (active) | -24.4% (active) | -16.6% (active) | -71.1% (active) | 5.7% (active) | 5.71% (active) | -79.1% (active) | 2.57% (active) | 2.9% (active) | -73.5% (active) | -33.5% (active) | -85.9% (active) | -4.06% (active) | -9.33% (active) | -80.5% (active) | -27.2% (active) | -13.5% (active)
